This note sets out measurements from PubChem BioAssay (Tox21).

The nature of assay [1]: qHTS assay to identify small molecule antagonists of the thyroid receptor (TR) signaling pathway (AID 743065). Note: nearly all actives have a fitted effect of over 55% in size. Note: potency is the fitted concentration of half-maximal effect. The procedure, abridged: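 Antagonism measured as loss of luciferase signal in GH3 cells stably carrying a TRE-luciferase reporter, co-treated with compound and T3 (1 nM final) for 23.5 h at 37 C. Viability was read in the same well by CellTiter-Fluor.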
(In general: Quantitative high-throughput screening tests each substance at several concentrations.)

In assay [2] the test system is thyroid hormone receptor (rat, GH3 cells). Briefly: qHTS assay to identify small molecule agonists of the thyroid receptor (TR) signaling pathway (AID 743066; calls by dose curve).
Assay [3] can be described thus: qHTS assay to identify small molecule antagonists of the estrogen receptor alpha (ER-alpha) signaling pathway - cell viability counter screen (AID 743074; calls by dose curve;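 note: HEK293 cells carrying ER-alpha-UAS-bla reporter stimulated with 17beta-estradiol; nearly all actives have a fitted effect of over 45% in size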).
Assay [4] is described as follows: qHTS assay to identify small molecule antagonists of the estrogen receptor alpha (ER-alpha) signaling pathway using the BG1 cell line (AID 743080; calls by dose curve;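 note: BG1 cells stimulated with 17beta-estradiol alongside compound; series mostly up to about 70 µM; nearly all actives have a fitted effect of over 25% in size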). The procedure, abridged: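 Seeding, 24 h rest, compound transfer from DMSO, 17beta-estradiol addition, 21.5 h incubation, CellTiter-Fluor (30 min, 37 C), then ONE-Glo (30 min, room temperature): this sequence was run on BG1-Luc-4E2 reporter cells.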

Assay [5] is described as follows: qHTS assay to identify small molecule antagonists of the estrogen receptor alpha (ER-alpha) signaling pathway using the BG1 cell line - cell viability counter screen (AID 743081).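 Note: compound given together with 17beta-estradiol as the ER stimulus; series mostly up to about 70 µM; nearly all actives have a fitted effect of over 45% in size.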
Another assay addresses Aromatase (Homo sapiens) (UniProt P11511). Briefly: qHTS assay to identify aromatase inhibitors (AID 743083). Note: series mostly up to about 70 µM; nearly all actives have a fitted effect of over 55% in size.
Assay [6] in a line: qHTS assay to identify aromatase inhibitors - cell viability counter screen (AID 743084).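 Note: cells stimulated with testosterone during compound exposure; nearly all actives have a fitted effect of over 55% in size.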
The target of assay [7] is Aryl hydrocarbon receptor (Homo sapiens) (UniProt P35869). In words: qHTS assay to identify small molecule that activate the aryl hydrocarbon receptor (AhR) signaling pathway (AID 743085).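 For activation: HG2L7.5c1 human HepG2 liver cells with stably integrated DRE-driven firefly reporter; series mostly up to about 70 µM.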 Note: nearly all actives have a fitted effect of over 15% in size. Note: potency is the fitted concentration of half-maximal effect. The procedure, abridged: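 HepG2 cells (HG2L7.5c1) stably carrying a firefly luciferase reporter driven by 20 dioxin responsive elements were exposed to compound for 24 h at 37C after a 5 h settling period; luminescence rise (ONE-Glo) indicated activation.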

Assay [8] in a line: qHTS assay to identify small molecule that activate the aryl hydrocarbon receptor (AhR) signaling pathway - cell viability counter screen (AID 743086).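 Note: HepG2 liver cells carrying the AhR DRE luciferase reporter; series mostly up to about 70 µM; nearly all actives have a fitted effect of over 45% in size.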 The procedure, abridged:
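Cytotoxicity counter screen: CellTiter-Fluor signal (30 min, 37 C) in 4000 HepG2 cells/well carrying the DRE-luciferase reporter, following 24 h compound exposure at 37 C.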

Assay [9] in a line: qHTS assay to identify small molecule antagonists of the peroxisome proliferator-activated receptor gamma (PPARg) signaling pathway - cell viability counter screen (AID 743194). Note: nearly all actives have a fitted effect of over 55% in size. The procedure, abridged:
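Viability was measured as CellTiter-Glo luminescence in GeneBLAzer PPARg UAS-bla HEK293H cells. These cells had been exposed 17 h at 37 C to compounds together with rosiglitazone at 50 nM final, with the beta-lactamase readout taken in the same wells.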

Assay [10] in a line: qHTS assay for small molecule agonists of the antioxidant response element (ARE) signaling pathway (AID 743202; active = well fitted activation curve with a large enough effect in the signal ratio in the repeat runs, not every such curve was filed as active; the % refers to the signal ratio; note: potency is the fitted concentration of half-maximal effect). In short, it runs like this: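 An ARE-responsive beta-lactamase gene stably integrated in HepG2 cells serves as reporter. After 5 h plating and 16 h compound incubation at 37 C, fluorescence of the B/G FRET substrate was measured.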
Assay [11] is described as follows: qHTS assay for small molecule agonists of the antioxidant response element (ARE) signaling pathway - cell viability counter screen (AID 743203; calls by dose curve; note: nearly all actives have a fitted effect of over 55% in size). In short, it runs like this: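 HepG2 cells carrying ARE-driven beta-lactamase; 2,000 cells/well; 5 hrs plating; compound pinned from DMSO; 16 hrs 37C/5% CO2; CellTiter-Glo added; 30 min RT; luminescence.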
Assay [12] can be described thus: qHTS assay for small molecule activators of the heat shock response signaling pathway - cell viability counter screen (AID 743209). Note: nearly all actives have a fitted effect of over 50% in size. The procedure, abridged: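 Luminescence from CellTiter-Glo, added after the beta-lactamase FRET read, gave the viability signal. Cells were HSE-bla HeLa treated with DMSO-dissolved compounds for 5 h at 37 C following overnight plating.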

Assay [13] is described as follows: qHTS assay for small molecule activators of the heat shock response signaling pathway (AID 743210; active = well fitted activation curve with a large enough effect in the signal ratio in the repeat runs, with a control signal flat, not every such curve was filed as active; the % refers to the signal ratio;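 note: HeLa cells with beta-lactamase reporter driven by heat shock elements; series mostly up to about 63 µM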). The procedure, abridged: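 In HSE-bla HeLa cells, 5 h compound incubation (37 C) precedes addition of LiveBLAzer B/G substrate; after 2.5 h at room temperature, fluorescence intensity indicates reporter induction.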
Assay [14] concerns the target Peroxisome proliferator-activated receptor gamma (Homo sapiens) (UniProt P37231). In words: qHTS assay to identify small molecule agonists of the peroxisome proliferator-activated receptor gamma (PPARg) signaling pathway (AID 743094; active = well fitted activation curve with a large enough effect in the signal ratio in the repeat runs, not every such curve was filed as active; the % refers to the signal ratio). The procedure, abridged: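 Beta-lactamase FRET fluorescence was the read-out after a 1 h room-temperature substrate step, following 17 h compound treatment at 37C of HEK293H cells expressing a UAS-driven bla reporter responsive to PPARg.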

The target is the same in assay [15]. In words: qHTS assay to identify small molecule antagonists of the peroxisome proliferator-activated receptor gamma (PPARg) signaling pathway (AID 743191; calls by dose curve; note: series mostly up to about 63 µM; nearly all actives have a fitted effect of over 30% in size). In short, it runs like this:
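Beta-lactamase reporter under UAS control in HEK293H PPARg-bla cells; compound treatment 17 h at 37C. Read-out: fluorescence intensity after 1 h room-temperature incubation with LiveBLAzer B/G FRET substrate.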

Assay [16] has as its target Estrogen receptor (Homo sapiens) (UniProt P03372). In words: qHTS assay to identify small molecule antagonists of the estrogen receptor alpha (ER-alpha) signaling pathway (AID 743069; active = well fitted curve in the direction sought with a large enough effect in the signal ratio in the repeat runs, not every such curve was filed as active; the % refers to the signal ratio). The procedure, abridged:
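Compound effects are measured against 17beta-estradiol stimulation in HEK293 cells with a UAS-controlled beta-lactamase reporter for ER-alpha. Exposure lasts 18 hr at 37C; LiveBLAzer B/G FRET substrate follows for 2 hr at room temperature.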

The target is the same in assay [17]. Briefly: qHTS assay to identify small molecule agonists of the estrogen receptor alpha (ER-alpha) signaling pathway (AID 743075; calls by dose curve).
Assay [18] shares this target. Briefly: qHTS assay to identify small molecule agonists of the estrogen receptor alpha (ER-alpha) signaling pathway using the BG1 cell line (AID 743079). Note: nearly all actives have a fitted effect of over 20% in size.

Values joined by “and” are separate entries in the source; they are usually repeats but may differ in a detail not shown here. Equal entries are not always repeated. Results filed as inconclusive are left out. A number with no mark means an inactive call. Active and inactive are the calls of the source. Unless noted, calls come from the whole dose curve; as a rule, active = well fitted curve in the direction sought with a large enough effect in the repeat runs; inconclusive = weak or mixed curves; inactive = no such curve, though single readings can be large; an effect the other way counts as inactive or inconclusive.

Estrogen receptor (Homo sapiens), sequence (P03372 whole entry, looked up): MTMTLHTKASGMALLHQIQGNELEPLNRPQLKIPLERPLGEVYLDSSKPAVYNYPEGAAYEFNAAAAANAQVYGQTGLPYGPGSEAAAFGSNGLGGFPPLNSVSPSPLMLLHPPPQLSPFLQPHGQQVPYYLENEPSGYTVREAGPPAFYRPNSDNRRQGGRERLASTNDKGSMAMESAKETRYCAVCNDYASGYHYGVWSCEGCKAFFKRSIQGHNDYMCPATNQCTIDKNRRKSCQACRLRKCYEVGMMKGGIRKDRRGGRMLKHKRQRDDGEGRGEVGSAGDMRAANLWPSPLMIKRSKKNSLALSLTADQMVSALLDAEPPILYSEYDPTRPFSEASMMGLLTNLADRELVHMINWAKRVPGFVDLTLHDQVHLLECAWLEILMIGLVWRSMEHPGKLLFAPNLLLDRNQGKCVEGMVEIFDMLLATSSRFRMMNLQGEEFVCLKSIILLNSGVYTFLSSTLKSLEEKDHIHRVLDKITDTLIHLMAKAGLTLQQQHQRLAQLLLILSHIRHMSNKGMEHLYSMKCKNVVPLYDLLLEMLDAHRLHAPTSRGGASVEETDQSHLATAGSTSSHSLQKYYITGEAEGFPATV
Peroxisome proliferator-activated receptor gamma (Homo sapiens), sequence (P37231 whole entry, looked up): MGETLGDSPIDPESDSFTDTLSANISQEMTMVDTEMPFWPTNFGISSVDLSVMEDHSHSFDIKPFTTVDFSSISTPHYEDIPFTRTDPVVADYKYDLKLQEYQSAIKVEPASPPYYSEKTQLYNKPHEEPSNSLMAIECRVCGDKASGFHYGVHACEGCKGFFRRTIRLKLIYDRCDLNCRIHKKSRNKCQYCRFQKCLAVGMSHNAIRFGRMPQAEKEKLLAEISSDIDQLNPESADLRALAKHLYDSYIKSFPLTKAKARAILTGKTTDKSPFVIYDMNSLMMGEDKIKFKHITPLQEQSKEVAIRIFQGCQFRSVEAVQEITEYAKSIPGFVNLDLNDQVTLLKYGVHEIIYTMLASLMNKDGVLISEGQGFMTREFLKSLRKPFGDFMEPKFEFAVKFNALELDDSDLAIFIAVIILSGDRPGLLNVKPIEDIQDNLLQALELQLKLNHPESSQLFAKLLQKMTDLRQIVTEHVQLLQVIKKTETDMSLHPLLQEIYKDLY
Aromatase (Homo sapiens), sequence (P11511 whole entry, looked up): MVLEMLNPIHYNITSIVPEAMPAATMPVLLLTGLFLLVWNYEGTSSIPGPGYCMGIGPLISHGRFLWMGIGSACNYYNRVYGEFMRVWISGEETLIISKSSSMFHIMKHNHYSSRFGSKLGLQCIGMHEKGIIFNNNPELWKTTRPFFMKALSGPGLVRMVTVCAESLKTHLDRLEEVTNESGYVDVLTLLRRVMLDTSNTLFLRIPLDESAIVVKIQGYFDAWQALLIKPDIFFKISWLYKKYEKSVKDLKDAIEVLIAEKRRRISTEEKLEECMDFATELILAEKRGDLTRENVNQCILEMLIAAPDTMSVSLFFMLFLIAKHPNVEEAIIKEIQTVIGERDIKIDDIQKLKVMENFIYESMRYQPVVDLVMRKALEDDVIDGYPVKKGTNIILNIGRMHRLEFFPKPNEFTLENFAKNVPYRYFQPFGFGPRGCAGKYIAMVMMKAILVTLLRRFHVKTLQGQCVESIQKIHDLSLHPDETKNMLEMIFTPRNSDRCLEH
Aryl hydrocarbon receptor (Homo sapiens), sequence (P35869 whole entry, looked up): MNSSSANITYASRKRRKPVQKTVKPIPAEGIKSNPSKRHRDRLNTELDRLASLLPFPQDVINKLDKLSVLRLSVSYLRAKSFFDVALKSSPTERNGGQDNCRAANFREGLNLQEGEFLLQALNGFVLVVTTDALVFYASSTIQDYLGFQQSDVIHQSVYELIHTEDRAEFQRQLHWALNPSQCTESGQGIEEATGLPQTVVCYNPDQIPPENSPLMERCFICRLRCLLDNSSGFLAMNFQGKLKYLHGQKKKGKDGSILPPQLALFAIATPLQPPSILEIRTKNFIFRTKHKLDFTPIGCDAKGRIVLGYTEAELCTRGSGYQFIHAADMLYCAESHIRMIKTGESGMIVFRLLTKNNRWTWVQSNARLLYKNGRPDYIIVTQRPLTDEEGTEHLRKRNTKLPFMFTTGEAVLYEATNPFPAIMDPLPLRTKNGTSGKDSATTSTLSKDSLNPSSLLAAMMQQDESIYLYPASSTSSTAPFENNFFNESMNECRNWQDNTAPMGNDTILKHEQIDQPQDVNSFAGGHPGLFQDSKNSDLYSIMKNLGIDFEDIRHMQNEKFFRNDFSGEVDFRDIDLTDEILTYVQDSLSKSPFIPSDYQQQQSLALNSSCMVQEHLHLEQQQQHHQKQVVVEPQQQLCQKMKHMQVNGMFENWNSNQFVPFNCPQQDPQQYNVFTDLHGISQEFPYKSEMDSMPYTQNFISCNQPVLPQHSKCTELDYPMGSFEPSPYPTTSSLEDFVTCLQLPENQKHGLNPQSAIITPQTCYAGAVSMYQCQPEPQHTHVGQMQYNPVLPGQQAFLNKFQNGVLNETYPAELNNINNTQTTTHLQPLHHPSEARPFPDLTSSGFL

In the case of `CC(C)(c1ccc(O)cc1)c1ccc(O)cc1`, the Potency was 61.1 µM (active) in assay [1]; 32.2 µM (active) in assay [7]; 27 µM (active) and 17.5 µM (active) in assay [10]. Besides, the outcome in assay [2], in [3], in assay [4], in assay [9], in [12] and in assay [13] was inactive. The Potency result (in assay [5]; with Aromatase (Homo sapiens); in [6]; in [8]; in assay [11]) was “inactive” in each case.

`Oc1ccc(C2CNCCc3c2cc(O)c(O)c3Cl)cc1` (stereo not drawn): the outcome in assay [3], in assay [14], in assay [9] and in [13] was inactive. The Potency entry (in [5]; with Aromatase (Homo sapiens); in assay [6]; in [7]; in [8]; in [11]) was “inactive” in each case.

Regarding `COc1ccc2c(c1)CCCC2=O`, the Potency entry in assay [15], in assay [10] and in [11] was “inactive” throughout. Further, the compound was called inactive in assay [9], in assay [12] and in assay [13].

As to `CCC=O`, the result in assay [2], in assay [16], in assay [3], in [4], in assay [14] and in [12] was inactive. The Potency result (in assay [5]; with Aromatase (Homo sapiens); in assay [6]; in assay [7]; in [8]; in [10]) was “inactive” throughout. Besides, the Potency result in [11] was “inactive”.

Turning to `COCCc1ccc(OCC(O)CNC(C)C)cc1` (stereo not drawn), the result in assay [3], in assay [9] and in assay [12] was inactive. The Potency entry (in [5]; with Aromatase (Homo sapiens); in assay [6]; in assay [7]; in assay [8]; in assay [15]) was “inactive” throughout. For the same compound, the Potency result in assay [10] and in assay [11] was “inactive” each time.

With `COc1c(N2C[C@@H]3CCCN[C@@H]3C2)c(F)cc2c(=O)c(C(=O)O)cn(C3CC3)c12`, the outcome in assay [16], in [3], in [4], in assay [14], in [9] and in assay [12] was inactive. In addition, the outcome in assay [13] was inactive. The Potency result (in assay [17]; in [18]; in assay [5]; with Aromatase (Homo sapiens); in assay [6]; in assay [7]) was “inactive” each time. Also, the Potency result in assay [8], in assay [15] and in assay [11] was “inactive” each time.

Turning to `O=C(CCCN1CCC(O)(c2cccc(C(F)(F)F)c2)CC1)c1ccc(F)cc1`, the outcome in [3], in assay [9], in assay [12] and in assay [13] was inactive. Besides, the Potency result (in the assay with Aromatase (Homo sapiens); in assay [6]; in [7]; in assay [15]; in assay [11]) was “inactive” each time.

Regarding `Nc1c2c(nc3ccccc13)CCCC2O` (stereo not drawn), the outcome in [16], in assay [3], in assay [4], in [14], in assay [9] and in [12] was inactive. Also, the call in assay [13] was inactive. The Potency result in assay [17], in [18], in assay [5], in assay [6], in [8] and in assay [11] was “inactive” each time.

For `Cc1cccn2c(=O)c(-c3nnn[nH]3)cnc12`, the outcome in [16], in [3], in assay [4], in assay [14], in assay [9] and in [12] was inactive. Also, the result in assay [13] was inactive. The Potency entry (in assay [17]; in assay [18]; in assay [5]; with Aromatase (Homo sapiens); in [6]; in assay [7]) was “inactive” in each case. For the same compound, the Potency result in assay [8], in assay [15], in assay [10] and in assay [11] was “inactive” each time.

On to `CCOC(=O)CC(C)=O`, for which the Potency result in [1], in assay [5], in assay [8], in [10] and in [11] was “inactive” each time. The compound was classed as inactive in assay [2], in [9], in assay [12] and in assay [13].
